USP17 block – human USP17-like deubiquitinase inhibition. A8MUK1. purified USP17, Ub-rhodamine cleavage fluorescence, 3 h. inhibition, % at 50 µM. 47,000 tested, 6.5% active. AID 1645855
USP28 inh – inhibitors of human USP28 deubiquitinase; 47,000 tested, 3% active; purified USP28, Ub-rhodamine cleavage fluorescence, 30 min; Q96RU2; inhibition, % at 25 µM
Target sequence (Q96RU2 whole entry, looked up): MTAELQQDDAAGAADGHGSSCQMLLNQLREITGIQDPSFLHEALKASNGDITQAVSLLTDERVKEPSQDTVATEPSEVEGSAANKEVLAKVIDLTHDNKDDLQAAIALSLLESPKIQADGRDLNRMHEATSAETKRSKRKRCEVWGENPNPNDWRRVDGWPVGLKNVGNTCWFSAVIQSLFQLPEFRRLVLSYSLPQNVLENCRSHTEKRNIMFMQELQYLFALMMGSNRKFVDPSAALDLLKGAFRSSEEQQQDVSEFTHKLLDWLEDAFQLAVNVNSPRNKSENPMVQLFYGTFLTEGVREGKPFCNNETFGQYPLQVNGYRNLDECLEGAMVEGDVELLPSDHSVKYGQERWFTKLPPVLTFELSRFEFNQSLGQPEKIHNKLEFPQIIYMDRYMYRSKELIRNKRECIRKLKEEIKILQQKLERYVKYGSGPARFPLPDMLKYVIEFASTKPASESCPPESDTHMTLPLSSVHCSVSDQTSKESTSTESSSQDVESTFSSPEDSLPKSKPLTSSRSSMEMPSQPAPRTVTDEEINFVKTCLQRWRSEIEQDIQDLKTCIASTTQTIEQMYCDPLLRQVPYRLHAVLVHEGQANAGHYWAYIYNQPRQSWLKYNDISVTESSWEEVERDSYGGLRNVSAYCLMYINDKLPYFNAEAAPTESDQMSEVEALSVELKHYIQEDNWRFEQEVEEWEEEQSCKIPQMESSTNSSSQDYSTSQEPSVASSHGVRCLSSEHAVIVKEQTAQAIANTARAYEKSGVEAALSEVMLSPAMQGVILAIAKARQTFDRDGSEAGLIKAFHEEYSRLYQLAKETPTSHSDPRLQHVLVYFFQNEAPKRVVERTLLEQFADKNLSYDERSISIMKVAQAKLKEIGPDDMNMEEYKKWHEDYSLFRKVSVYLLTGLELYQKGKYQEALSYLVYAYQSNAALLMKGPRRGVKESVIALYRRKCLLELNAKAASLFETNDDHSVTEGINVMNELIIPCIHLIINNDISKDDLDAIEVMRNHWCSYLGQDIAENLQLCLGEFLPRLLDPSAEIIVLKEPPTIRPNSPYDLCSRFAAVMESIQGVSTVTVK
USP30 inh – blocks human USP30 ubiquitin-rhodamine cleavage | Q70CQ3 | purified USP30, Ub-rhodamine cleavage fluorescence | inhibition, % at 25 µM | 47,000 tested, 5.3% active | AID 1645860
OTUD3 block – blocks human OTUD3 ubiquitin-rhodamine cleavage; Q5T2D3; purified OTUD3, Ub-rhodamine fluorescence, 2 h; inhibition, % at 25 µM; 47,000 tested, 0.7% active
* marks the source's active call; other numbers are inactive results. Hits are enriched below; roughly 11% of the tested compounds scored in any of these assays. Rule as the data show it: active = inhibition above about 30%; inactive = the rest.

For COc1ccc(NC(=O)CSc2nc(N)c3c4c(sc3n2)COC(C)(C)C4)cc1 the results were USP17 block 50.2*, USP28 inh -4.6, USP30 inh -7.4 and OTUD3 block 7.9.
Screening O=C(c1nc(-c2cnccn2)no1)N1CCN(c2ccccc2)CC1 returned USP17 block -6.7, USP28 inh 6.6, USP30 inh 0.1 and OTUD3 block 10.4.
Screening Cc1oc2nc[nH]c(=O)c2c1C(=O)Nc1ccc2c(c1)CCC2 returned USP17 block -31.9, USP28 inh -79.7, USP30 inh -248.1 and OTUD3 block -79.5.
Screening CCc1ccccc1OCCCn1c(-c2ccc(Cl)cc2)nc2ccccc2c1=O returned USP17 block -19.1, USP28 inh -13.1, USP30 inh 4.8 and OTUD3 block -6.7.
For CCc1ccc(NC(=O)c2cccc(-n3cnnc3)n2)cc1 the results were USP17 block -3.7, USP28 inh 0.1, USP30 inh -0.6 and OTUD3 block 0.0.
`CN1C(=O)CCc2cc(NC(=O)c3cc4ccccc4[nH]3)ccc21` gave USP17 block 33.2*, USP28 inh -31.7, USP30 inh -87.9 and OTUD3 block -31.7.
`COc1cc(Cl)ccc1Nc1ncc(C(=O)Nc2ccc3c(c2)OCO3)c2ccccc12` gave USP17 block 15.2, USP28 inh 16.4, USP30 inh 6.9 and OTUD3 block 19.1.
`O=C(NCc1ccc2c(c1)OCO2)[C@H]1C=CCN1c1ncccn1` gave USP17 block -14.5, USP28 inh -13.6, USP30 inh -10.2 and OTUD3 block -2.5.
For COC(=O)c1c(C)[nH]c(C(=O)C(C)OC(=O)CCC2CCCC2)c1C (stereo not drawn) the results were USP17 block 5.1, USP28 inh 79.4*, USP30 inh -8.3 and OTUD3 block -5.9.
Cc1[nH]nc(NC(=O)C2COc3ccccc3O2)c1-c1ccccc1 (stereo not drawn) was read as USP17 block 39.2*, USP28 inh 52.9*, USP30 inh 24.6 and OTUD3 block 37.1*.
O=C(c1ccco1)N(Cc1ccccc1Cl)c1ccccn1 was read as USP17 block 2.0, USP28 inh 10.6, USP30 inh 15.7 and OTUD3 block 9.3.
For Cn1ncc2c(Nc3ccc(Cl)cc3)nc(NCCc3ccccc3)nc21 the results were USP17 block 36.5*, USP28 inh 5.6, USP30 inh 41.5* and OTUD3 block -6.6.
For Cc1cccc(-n2ccnc(SCC(=O)Nc3ccc(Cl)cc3F)c2=O)c1 the results were USP17 block 76.0*, USP28 inh 37.9*, USP30 inh 49.1* and OTUD3 block 11.4.
`CNc1nc2c(c(=O)n1-c1ccccc1)CCN(S(=O)(=O)c1ccc3ccccc3c1)C2` gave USP17 block -2.0, USP28 inh 12.7, USP30 inh 0.2 and OTUD3 block -4.9.
Cc1ccc(S(=O)(=O)N2CC[C@@H]3CN(C(=O)c4ccccc4)[C@@H]3C2)cc1 was read as USP17 block 10.6, USP28 inh 12.1, USP30 inh 35.1* and OTUD3 block 21.4.
Screening CCCN1C(=O)C2C(C(=O)Nc3ccc(Oc4ccccc4)cc3)C3C=CC2(O3)C1C(=O)NC1CCCCC1 (stereo not drawn) returned USP17 block 0.3, USP28 inh -6.6, USP30 inh 0.0 and OTUD3 block 4.2.
For O=C(Cn1ncc2c1-c1ccccc1OC2)Nc1ccc(F)c(Cl)c1 the results were USP17 block -5.1, USP28 inh 13.0, USP30 inh 35.2* and OTUD3 block -9.2.
`O=c1c2c(ccn1Cc1cc(F)ccc1F)ccn2Cc1cccnc1` gave USP17 block -6.7, USP28 inh 68.2*, USP30 inh 8.1 and OTUD3 block -0.3.
CCc1ccc(NC(=O)Cc2nc(-c3ccc(O)cc3O)cs2)cc1 was read as USP17 block 37.5* and OTUD3 block -1.8.
`Cc1ccc(NC(=O)c2ccn(COc3ccccc3Cl)n2)nc1` gave USP17 block 33.0*, USP28 inh 19.2, USP30 inh 48.1* and OTUD3 block 7.1.
CC1=C(O)C(=O)C(C2=C(O)C(=O)C(C)=C(O)C2=O)=C(O)C1=O was read as USP17 block -55.0, USP28 inh -3.6, USP30 inh -26.0 and OTUD3 block 23.1.
Cc1cc(C(=O)COC(=O)c2ccc[nH]c2=O)c(C)n1-c1ccc2c(c1)OCO2 was read as USP17 block 66.5*, USP28 inh 0.1, USP30 inh -30.1 and OTUD3 block -6.1.
Screening Cc1ccc(C)c(NC(=O)Cn2c3ncccc3c(=O)n2-c2ccccc2)c1 returned USP28 inh 4.8, USP30 inh 45.3* and OTUD3 block 13.1.
For O=C(COc1ccc(F)cc1)Oc1ccc(-n2cnnn2)cc1 the results were USP17 block 5.5, USP28 inh 19.6, USP30 inh 30.4* and OTUD3 block 16.2.
`COC(=O)c1ccc(N2CCN(C(=O)c3ccccc3)CC2)c(NC(=O)COc2ccccc2Cl)c1` gave USP17 block 39.2*, USP28 inh 8.7, USP30 inh 33.0* and OTUD3 block 8.6.
Screening COc1ccc2c(C)c(CC(=O)N3CCN(c4ccccc4)CC3)c(=O)oc2c1 returned USP17 block -11.5, USP28 inh 8.5, USP30 inh 12.0 and OTUD3 block 9.3.
COC(=O)CCCn1c(-c2ccccc2)cn2c3c(=O)n(C)c(=O)n(C)c3nc12 was read as USP17 block -14.2, USP28 inh 0.9, USP30 inh 0.8 and OTUD3 block 6.2.
COc1cccc(CNS(=O)(=O)c2ccc3[nH]c(=O)[nH]c3c2)c1 was read as USP17 block 7.9, USP28 inh 18.3, USP30 inh -4.3 and OTUD3 block 17.8.
Screening COc1cc2c(=O)n(CC3CCCO3)c(=O)n(CC(=O)Nc3ccc4c(c3)OCCO4)c2cc1OC (stereo not drawn) returned USP17 block 49.1*, USP28 inh 13.7, USP30 inh 38.0* and OTUD3 block 15.1.
`Cc1c(C)n(-c2ccccc2)c2ncn(CC(=O)NCc3ccccc3F)c(=O)c12` gave USP17 block 6.7, USP28 inh 13.7, USP30 inh 22.0 and OTUD3 block -0.3.
For COc1ccc(CNCc2c(C(=O)O)n(Cc3ccc(F)cc3Cl)c3cc(C)ccc23)cc1 the results were USP17 block 57.2*, USP28 inh 28.0, USP30 inh 62.6* and OTUD3 block 13.4.
For O=C(Nc1ccccc1-c1nc2ccccc2[nH]1)c1sc2ccccc2c1Cl the results were USP17 block 83.2*, USP28 inh -5.9, USP30 inh 3.9 and OTUD3 block -7.9.
`Cc1cc(-c2cnc(NC3CCCC3)nc2[C@H]2CCCO2)on1` gave USP17 block -6.9 and OTUD3 block -9.5.
